Bioassay records deposited in PubChem BioAssay by National Center for Advancing Translational Sciences (NCATS).
This is a sample that favours compounds with a hit; in the whole collection about 21% have one here.
Pf growth 48h: inhibits P. falciparum growth in the first generation, 48 h | P. falciparum luciferase growth in erythrocytes, 48 h | Potency, µM (series often up to 28.7 µM), hits mostly inhibitors | actives 5.9% (n = 310,000) | AID 504832
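Luminescence readout; reporter = integrated firefly luciferase in P. falciparum. RBC culture at 2% hematocrit, 0.1% parasitemia final, 37 C/5% CO2; decreased signal taken as growth inhibition.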
SARS PLpro yeast: inhibitors of SARS-CoV papain-like protease in yeast | actives 0.19% (n = 330,000) | S. cerevisiae expressing SARS-CoV PLpro, growth rescue | Potency, µM (top dose mostly 32.9 µM), hits mostly activators; calls by dose curve; note: nearly all actives have a fitted effect of over 55% in size
NS1 function inh: influenza NS1 inhibition; Potency, µM (doses to about 46.1 µM); actives 0.4% (n = 270,000); calls by dose curve; note: actives are rising curves; nearly all actives have a fitted effect of over 50% in size
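In this qHTS, NS1 from influenza A is expressed in budding yeast, where it slows growth. Cells are switched from glucose to 2% galactose medium (pH 6.0, -URA), treated with compound, and growth recovery is read at OD600.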
Pf growth 96h: P. falciparum growth inhibition at 96 hour, primary screen for plastid delayed-death inhibitors | P. falciparum luciferase reporter growth, 96 h | actives 6.9% (n = 320,000) | Potency, µM (titrated, usually from 28.7 µM), usual class: inhibitors
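Cell-based qHTS: luciferase-tagged P. falciparum in erythrocytes (2% hematocrit, 0.05% parasitemia final) incubated with compounds for 96 hours, 37 C, 5% CO2; luciferase detection reagent then added and luminescence measured.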
Shiga inhibitor: Shiga toxin inhibition; AID 2315; actives 9.2% (n = 290,000); Vero cells, Shiga toxin protein synthesis inhibition reporter; inhibition, % at 38.7 µM; in the data active = inhibition mostly above about 28%, no sharp cut-off; inactive = mostly below about 43%
CHX counter: counter-screen for Shiga toxin inhibitors: cycloheximide protein synthesis inhibition. actives 12% (n = 300,000). cell reporter, cycloheximide protein synthesis inhibition counterscreen. AID 2314. max response, %; in the data active = max response mostly above about 13%, no sharp cut-off; inactive = mostly below about 14%; note: read at 38.3 µM for the half of the compounds with a filed dose
Large screens that a line does not name were inactive. Unless noted, calls come from the whole dose curve; as a rule, active = well fitted inhibition curve with a large enough effect; inconclusive = small, poorly fitted or top-dose-only effect, or another doubt; inactive = no such curve, though single readings can be large or run the other way.

Cc1ccc(-c2ccc(SCC(=O)Nc3ccc4c(c3)OCCO4)nn2)cc1	Shiga inhibitor 21.6, CHX counter 28.4
C=CCN1C(=O)C(=O)N(Cc2nc3ccccc3s2)C1=O	Shiga inhibitor 76.7, CHX counter 33.7
COc1ccc(-c2cn(Cc3ccc([N+](=O)[O-])cc3)nn2)cc1	Shiga inhibitor 24
COc1ccc(C(=O)NC2CCN(C(=O)NCc3ccccc3)CC2)cc1	none
O=S(=O)(O)c1cccc2cccnc12	none (no result: Pf growth 48h, SARS PLpro yeast, NS1 function inh, Pf growth 96h)
COc1ccc(CC(=O)O/N=C(\N)c2ccc(C)cc2)cc1	Shiga inhibitor 117.8, CHX counter 46.7
CC(NC(=O)C(=O)N/N=C/c1ccccc1)c1ccccc1 (configuration not stated)	none (no result: NS1 function inh)
O=C(Cc1ccccc1)Nc1ccc(Cl)cn1	CHX counter 22.6
Cc1cccc(/C=N/NC(=O)c2cc(-c3cccnc3)nc3ccccc23)c1	Pf growth 48h inconclusive, Pf growth 96h inconclusive (no result: NS1 function inh)
O=C(Nc1ccc(Cl)c([N+](=O)[O-])c1)c1ccc(NCCCN2CCOCC2)c([N+](=O)[O-])c1	Pf growth 48h 14.7µM, Pf growth 96h inconclusive
O=C(NC1CC(=O)N(c2cccc(F)c2)C1)C(=O)c1c[nH]c2ccccc12 (configuration not stated)	none (no result: NS1 function inh, Shiga inhibitor, CHX counter)
Cc1ccc(N=Nc2cc(C)ccc2O)c(C)c1	Shiga inhibitor 77.1, CHX counter 35.9
Cc1ccc(-c2csc(NC(=O)C[n+]3cc(-c4ccccc4)n4c3CCC4)n2)cc1	Pf growth 48h inconclusive, Pf growth 96h inconclusive
Cc1cccc(N(C)C(=O)c2cnn(-c3ccccc3)c2C)c1	Shiga inhibitor 40, CHX counter 24
COc1ccc(S(=O)(=O)N(CC(=O)NC2CCCC2)c2ccccc2OC)cc1	Pf growth 48h inconclusive, SARS PLpro yeast inconclusive, Pf growth 96h 11.7µM
CCCC(c1nnnn1Cc1ccc(OC)cc1)N1CCN(c2ccccc2)CC1 (configuration not stated)	Pf growth 48h 13µM
CCN(CC)S(=O)(=O)c1ccc(N/N=C/c2ccccc2OCC(=O)O)c([N+](=O)[O-])c1	Pf growth 48h 10.4µM, Pf growth 96h 1.65µM (no result: NS1 function inh)
O=C(CC1Oc2ccccc2NC1=O)NCCCN1CCN(C2CCCCC2)CC1 (configuration not stated)	none (no result: Pf growth 48h, SARS PLpro yeast, Pf growth 96h, Shiga inhibitor, CHX counter)
C/C(=N/NC(=O)CNC(=O)Cc1ccc(Cl)cc1)c1ccco1	none
COc1cccc(OC)c1CNC(=O)C1CCC(=O)N(CC2CCCCC2)C1 (configuration not stated)	Pf growth 48h inconclusive
Nc1nc(-c2cccnc2)nn1C(=O)c1ccc(F)cc1	Pf growth 96h inconclusive
NC(=O)CCCn1c(C(=O)c2cc(Cl)c(N)c(Cl)c2)c2ccc(C(F)(F)F)cc2[n+]1[O-]	Pf growth 48h 5.86µM, Pf growth 96h 4.65µM (no result: NS1 function inh, Shiga inhibitor, CHX counter)
COC(=O)C(Cc1ccc(OC(=O)c2ccccc2Cl)cc1)N1Cc2ccccc2C1=O (configuration not stated)	CHX counter 22
Cc1ccc(-c2cc(C(F)(F)F)nn2-c2ccc(S(N)(=O)=O)cc2)cc1	Pf growth 48h 15.1µM, Pf growth 96h 5.86µM
COc1ccc(C2NC(=S)NC(C)=C2C(=O)Nc2ccccn2)cc1 (configuration not stated)	Shiga inhibitor 34, CHX counter 36
Cc1nn(C(C)C(=O)N2CCOCC2)c(C)c1[N+](=O)[O-] (configuration not stated)	Pf growth 96h inconclusive
Cc1noc(C)c1COc1ccc(C(=O)OCC(=O)NCCN2C(=O)CSC2=O)cc1	none (no result: NS1 function inh)
CC1=C(C#N)C(c2ccccc2)C2=C(N1)c1ccccc1C2=O (configuration not stated)	Pf growth 48h inconclusive, Pf growth 96h 15µM
COc1ccccc1N1CCN(C(=O)CNC(=O)c2cn(-c3ccccc3OC)c(=O)c3ccccc23)CC1	Pf growth 48h inconclusive, Pf growth 96h inconclusive, CHX counter 14 (no result: NS1 function inh)
CCN(c1ccccc1)S(=O)(=O)c1cc(C(=O)NCc2ccco2)ccc1C	Pf growth 48h 12µM, Pf growth 96h 13µM (no result: NS1 function inh, Shiga inhibitor, CHX counter)
Cc1cc(C)cc(OCc2ccc(C(=O)NN)o2)c1	none
CCOC(=O)c1sc(N/N=C/c2ccccc2)nc1C	Shiga inhibitor 34, CHX counter 85
O=c1sc(Nc2ccccc2)nc2ccccc12	none
O=C(Cc1cccc2ccccc12)Nc1nc2ccccc2[nH]1	Pf growth 48h inconclusive (no result: Pf growth 96h)
COc1ccc2nc(/N=C(\N)NC(=O)N3c4ccccc4Sc4ccccc43)nc(C)c2c1	Pf growth 48h inconclusive, NS1 function inh inconclusive, Pf growth 96h inconclusive
Cc1ccccc1NC(=S)NCCSc1ccc(Cl)cc1	none (no result: NS1 function inh)
